Results filed as inconclusive are left out. Calls of active or inactive are those of the source. Calls follow the shape of the full dose curve.
What was measured:
[1] = molecular target: Acetylcholinesterase (Homo sapiens) (UniProt P22303); assay: Acetylcholinesterase (AChE) small molecule antagonists: colormetric cell-based qHTS assay (AID 1347395); also: nearly all actives have a fitted effect of over 30% in size
Summary of the method: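 Neuroblastoma line SH-SY5Y supplied the enzyme; cells were preincubated with compound for 30 min at 37 C and 5% CO2. Acetylthiocholine with DTNB was then added for 90 min at 37 C, and thiocholine was measured by colour.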

[2] = molecular target: Acetylcholinesterase (Homo sapiens) (UniProt P22303); assay: Acetylcholinesterase (AChE) small molecule antagonists: enzyme-based qHTS assay (AID 1347397); details: Potency: AChE enzyme activity inhibition; outcome: AChE enzyme activity inhibition; also: nearly all actives have a fitted effect of over 55% in size
Summary of the method: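 Colorimetric DTNB readout of acetylthiocholine hydrolysis, 10 min at room temperature, after 30 min room-temperature exposure of 50 mU/mL recombinant human enzyme to compound; DMSO vehicle control.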

[3] = molecular target: Acetylcholinesterase (Homo sapiens) (UniProt P22303); assay: Acetylcholinesterase (AChE) small molecule antagonists: fluorescence cell-based qHTS assay (AID 1347398); details: Potency: AChE activity; outcome: AChE activity; also: nearly all actives have a fitted effect of over 50% in size
Summary of the method: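 Cellular AChE activity read as thiocholine from acetylthiocholine hydrolysis, detected by Thiolite Green fluorescence at 490/520 nm after 40 min at room temperature. Compounds were pre-incubated 30 min at 37 C on adherent SH-SY5Y cells.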

[4] = molecular target: Acetylcholinesterase (Homo sapiens) (UniProt P22303); assay: Acetylcholinesterase (AChE) small molecule antagonists: enzyme-based qHTS assay with human liver microsomes (AID 1347399); details: Potency: qHTS inhibition; outcome: qHTS inhibition; also: nearly all actives have a fitted effect of over 60% in size
Summary of the method: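 Recombinant human AChE (50 mU/mL in the enzyme mix) and human liver microsomes (0.25 mg/mL final) were preincubated with compound and NADPH (0.25 mg/mL final) for 30 min at 37 C. Acetylthiocholine/DTNB was then added; thiocholine was read colorimetrically after 10 min at room temperature.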

Measured: Potency

Sequence of Acetylcholinesterase (Homo sapiens) (P22303 whole entry, looked up): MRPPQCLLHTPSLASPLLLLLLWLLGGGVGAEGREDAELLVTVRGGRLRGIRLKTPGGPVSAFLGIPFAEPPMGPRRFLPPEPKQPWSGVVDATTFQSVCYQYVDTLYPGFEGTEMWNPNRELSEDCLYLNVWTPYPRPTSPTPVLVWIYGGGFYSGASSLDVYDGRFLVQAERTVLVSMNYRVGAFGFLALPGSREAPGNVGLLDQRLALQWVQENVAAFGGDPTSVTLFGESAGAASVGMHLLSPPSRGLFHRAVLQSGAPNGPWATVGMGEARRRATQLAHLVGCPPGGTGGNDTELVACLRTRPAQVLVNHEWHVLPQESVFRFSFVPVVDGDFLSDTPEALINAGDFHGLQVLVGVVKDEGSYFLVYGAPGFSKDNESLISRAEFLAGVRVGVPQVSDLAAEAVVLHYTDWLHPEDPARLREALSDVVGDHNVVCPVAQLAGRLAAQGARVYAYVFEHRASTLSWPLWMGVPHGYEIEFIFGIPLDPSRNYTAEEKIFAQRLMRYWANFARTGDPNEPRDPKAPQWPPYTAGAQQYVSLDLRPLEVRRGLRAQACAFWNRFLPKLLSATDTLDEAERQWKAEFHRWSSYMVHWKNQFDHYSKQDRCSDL

CCCCCCCCCC(C)C=O (stereo unspecified)
inactive: [1] | [2] | [3] | [4]

Cc1nc(-c2ccccn2)ncc1C(=O)Nn1cc(C)c2cc(F)ccc21
inactive: [1] | [2] | [3] | [4]

CCOC(=O)/C=C(C)/C=C/C=C(C)/C=C/c1c(C)cc(OC)c(C)c1C
inactive: [1] | [2] | [3] | [4]

CCCCCCCCN(C)CCCCCCCC
inactive: [1] | [2] | [3] | [4]

c1ccc2sc(SN(C3CCCCC3)C3CCCCC3)nc2c1
inactive: [1] | [2] | [3] | [4]

CCC(C)SSC(C)CC (stereo unspecified)
inactive: [1] | [2] | [3] | [4]

OC(CCN1CCCCC1)(c1ccccc1)C1CC2C=CC1C2 (stereo unspecified)
inactive: [1] | [2] | [3] | [4]

CC1(C)C(=O)C(C)(C)C1=O
inactive: [1] | [2] | [3] | [4]

CC(C)(C)OC(=O)N1C[C@@H](F)C[C@H]1C(=O)O
inactive: [1] | [2] | [3] | [4]

O=C(N[C@@H](c1ccccc1)[C@@H]1CCCCN1)c1cccc(C(F)(F)F)c1Cl
inactive: [1] | [2] | [3] | [4]

C=CC(=O)O[C@H]1C[C@@H]2CC[C@@]1(C)C2(C)C
inactive: [1] | [2] | [3] | [4]

c1coc(Cn2cccc2)c1
inactive: [1] | [2] | [3] | [4]

CCCCc1ccc2c(n1)[C@@H](c1ccc(OC)cc1C[C@H](C)C(=O)O)[C@H](C(=O)O)[C@H]2c1ccc2c(c1)OCO2
inactive: [1] | [2] | [3] | [4]

COC(=O)C1=C(C)NC(COC(N)=O)=C(C(=O)OC(C)C)C1c1cccc(Cl)c1Cl (stereo unspecified)
inactive: [1] | [2] | [3] | [4]

From PubChem BioAssay (Tox21)
